{"source": "the supplement of paper PMC3334620", "note": "Over roughly 33,000 sequences, “E-score (-0.5 to 0.5)” has its median near -0.035; the highest 2% begin near 0.34. The sample holds the highest values, similar sequences and a random draw of the others, so the mix is not that of the screen.", "data": [{"target": "T1, Mot3 (UniProt P54785)", "T1 sequence": "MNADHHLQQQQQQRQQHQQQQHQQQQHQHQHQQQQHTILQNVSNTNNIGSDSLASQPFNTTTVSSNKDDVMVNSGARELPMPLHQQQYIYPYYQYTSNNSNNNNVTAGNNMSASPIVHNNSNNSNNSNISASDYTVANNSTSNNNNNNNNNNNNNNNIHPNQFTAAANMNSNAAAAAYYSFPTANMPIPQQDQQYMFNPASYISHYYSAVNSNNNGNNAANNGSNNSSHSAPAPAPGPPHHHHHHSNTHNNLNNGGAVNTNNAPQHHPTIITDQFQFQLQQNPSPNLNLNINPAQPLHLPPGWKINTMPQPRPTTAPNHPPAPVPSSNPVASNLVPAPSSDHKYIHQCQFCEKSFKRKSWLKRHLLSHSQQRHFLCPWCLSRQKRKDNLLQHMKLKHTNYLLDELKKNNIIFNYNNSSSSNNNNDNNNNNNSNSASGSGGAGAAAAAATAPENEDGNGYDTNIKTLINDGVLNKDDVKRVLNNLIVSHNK", "experiment": "PBM E-score (8-mer binding enrichment) (E-score (-0.5 to 0.5)); higher = stronger / more preferred TF binding", "conditions": "protein concentration: 200 nM; construct: GST-full length", "in_short": "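E-scores (a modified Wilcoxon-Mann-Whitney statistic) were assigned by the Universal PBM Analysis Suite to every ungapped eight-base word pooled with its reverse complement. The input came from universal all-10-mer Agilent arrays made double-stranded by primer extension and probed with GST-tagged yeast transcription factors at about 100-200 nM. Fluorescent anti-GST detected bound protein, and masliner normalised the scans.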", "values": [{"sequence": "GGGTAGTA", "PBM E-score": -0.109}, {"sequence": "GCAAGACC", "PBM E-score": -0.0597}, {"sequence": "AACACACG", "PBM E-score": 0.266}, {"sequence": "GACATGTC", "PBM E-score": 0.191}, {"sequence": "GTCGAGCA", "PBM E-score": -0.114}, {"sequence": "ATTTACAA", "PBM E-score": 0.363}, {"sequence": "AAGGTAAG", "PBM E-score": 0.27}, {"sequence": "AAGAAGTC", "PBM E-score": -0.0398}, {"sequence": "GATTAACA", "PBM E-score": 0.338}, {"sequence": "AGGCAGCC", "PBM E-score": 0.317}, {"sequence": "GTGTAGAA", "PBM E-score": 0.364}, {"sequence": "GCCTGTAA", "PBM E-score": 0.391}, {"sequence": "ACCCGTCA", "PBM E-score": -0.239}, {"sequence": "AGTGTAAC", "PBM E-score": 0.128}, {"sequence": "ACCGGTAT", "PBM E-score": -0.135}, {"sequence": "AAAGGTAA", "PBM E-score": 0.324}, {"sequence": "AGCACAAG", "PBM E-score": 0.0406}, {"sequence": "CTCTACAC", "PBM E-score": 0.223}, {"sequence": "CTAGGCTC", "PBM E-score": 0.043}, {"sequence": "CTAAGGAG", "PBM E-score": -0.254}, {"sequence": "AGGTGTGC", "PBM E-score": 0.0416}, {"sequence": "ATCAGGCC", "PBM E-score": -0.0425}, {"sequence": "ATCTACCG", "PBM E-score": -0.115}, {"sequence": "GGGTACCC", "PBM E-score": -0.304}, {"sequence": "GAGCGCTC", "PBM E-score": -0.331}, {"sequence": "ATTACAGC", "PBM E-score": 0.127}, {"sequence": "AGCAGGTA", "PBM E-score": 0.328}, {"sequence": "AGCTGAAC", "PBM E-score": -0.255}, {"sequence": "CGGACAAC", "PBM E-score": -0.0115}, {"sequence": "CAGTGTAA", "PBM E-score": 0.225}, {"sequence": "GAATGCAA", "PBM E-score": -0.0468}, {"sequence": "ACGGAAAC", "PBM E-score": -0.122}, {"sequence": "AGTGTTTA", "PBM E-score": 0.126}, {"sequence": "ATGTAAAC", "PBM E-score": 0.414}, {"sequence": "AGAGGCAC", "PBM E-score": 0.465}, {"sequence": "GCTTATCC", "PBM E-score": -0.179}, {"sequence": "TGTAGGAA", "PBM E-score": 0.406}, {"sequence": "GACACGGA", "PBM E-score": 0.22}, {"sequence": "ATAACCCC", "PBM E-score": -0.207}, {"sequence": "GTCACCTA", "PBM E-score": -0.0234}, {"sequence": "TCATTACA", "PBM E-score": 0.359}, {"sequence": "ATCACACA", "PBM E-score": 0.143}, {"sequence": "GCAGTCAC", "PBM E-score": 0.305}, {"sequence": "ATTACAGA", "PBM E-score": 0.24}, {"sequence": "CCCTCTCG", "PBM E-score": -0.33}, {"sequence": "CGCTAACG", "PBM E-score": -0.0607}, {"sequence": "CTGCCTTC", "PBM E-score": 0.2}, {"sequence": "CGGTACGA", "PBM E-score": -0.155}, {"sequence": "AATAAGGA", "PBM E-score": 0.0872}, {"sequence": "CATGTTTA", "PBM E-score": 0.371}, {"sequence": "ACGTAAAC", "PBM E-score": 0.251}, {"sequence": "GGCTCGTA", "PBM E-score": 0.112}, {"sequence": "AGAGAGGA", "PBM E-score": -0.246}, {"sequence": "GGGTAAAC", "PBM E-score": -0.0508}, {"sequence": "GGTGCGAC", "PBM E-score": -0.251}, {"sequence": "ATAAGGCC", "PBM E-score": -0.142}, {"sequence": "AGAAGGAC", "PBM E-score": -0.198}, {"sequence": "GTAGGCAA", "PBM E-score": 0.49}, {"sequence": "AAATACAC", "PBM E-score": 0.37}, {"sequence": "GTCAGGGA", "PBM E-score": -0.339}, {"sequence": "GCTTCCTA", "PBM E-score": 0.106}, {"sequence": "ACAAAGGC", "PBM E-score": 0.36}, {"sequence": "GACGGTTA", "PBM E-score": -0.0411}, {"sequence": "TACTGAGA", "PBM E-score": -0.0385}, {"sequence": "CGCTCTTC", "PBM E-score": -0.174}, {"sequence": "CATGTATA", "PBM E-score": 0.376}, {"sequence": "ATGTGCTG", "PBM E-score": 0.147}, {"sequence": "CATACAGC", "PBM E-score": -0.19}, {"sequence": "AAGGAACG", "PBM E-score": 0.465}, {"sequence": "TGAAGGCA", "PBM E-score": 0.483}, {"sequence": "GTGTACAA", "PBM E-score": 0.325}, {"sequence": "AGGAACAA", "PBM E-score": 0.401}, {"sequence": "GCAGGTCC", "PBM E-score": -0.168}, {"sequence": "ACTGAATC", "PBM E-score": -0.0804}, {"sequence": "ACTGCGGC", "PBM E-score": -0.227}, {"sequence": "CAGCCGCG", "PBM E-score": -0.0863}, {"sequence": "ACGCACCT", "PBM E-score": 0.129}, {"sequence": "GCTGGATA", "PBM E-score": 0.0442}, {"sequence": "ACCTTAAA", "PBM E-score": -0.092}, {"sequence": "CTGTAAAA", "PBM E-score": 0.302}, {"sequence": "GTAGGTGA", "PBM E-score": 0.0361}, {"sequence": "ACAGGTAC", "PBM E-score": 0.423}, {"sequence": "AGGCACCT", "PBM E-score": 0.491}, {"sequence": "GCGGTTCC", "PBM E-score": 0.0435}, {"sequence": "GGGCGTAA", "PBM E-score": 0.135}, {"sequence": "ACCGTGTA", "PBM E-score": 0.397}]}]}
